FBW7 act = human FBW7 E3 ligase activation, primary screen. Q969H0. AlphaScreen FBW7–phospho-cyclin E peptide binding, activator screen. normalized activity (activation), % at 26.1 µM. 650,000 tested, 0.13% active. AID 1259310; in the data active = normalized activity above about 1.9%;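 note: purified mutant Fbw7 with reduced substrate affinity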
TEAD-YAP inh = TEAD-YAP interaction inhibition. HEK-TIYL cells, TEAD-Gal4/YAP UAS-luciferase luminescence. inhibition, % at 9.12 µM. 640,000 tested, 1.4% active. AID 1259422; in the data active = inhibition above about 32%;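 note: 0% = median of test compound wells and 100% = reference inhibitor wells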
GPR151 activ = activates the human receptor GPR151. activation, % at 11.2 µM. PathHunter beta-arrestin GPR151 cells, luminescence. Q8TDV0. 650,000 tested, 1% active; in the data active = activation above about 4.9%;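 note: 0% = median of compound wells and 100% = cells with positive control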
MITF primary = blocks human microphthalmia-associated transcription factor; O75030; AlphaScreen MITF homodimerization, bead proximity signal; inhibition, % at 2.6 µM; 650,000 tested, 0.91% active; AID 1259374; in the data active = inhibition above about 50%;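 note: 0% = vehicle wells with protein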
Target sequence (O75030 whole entry, looked up): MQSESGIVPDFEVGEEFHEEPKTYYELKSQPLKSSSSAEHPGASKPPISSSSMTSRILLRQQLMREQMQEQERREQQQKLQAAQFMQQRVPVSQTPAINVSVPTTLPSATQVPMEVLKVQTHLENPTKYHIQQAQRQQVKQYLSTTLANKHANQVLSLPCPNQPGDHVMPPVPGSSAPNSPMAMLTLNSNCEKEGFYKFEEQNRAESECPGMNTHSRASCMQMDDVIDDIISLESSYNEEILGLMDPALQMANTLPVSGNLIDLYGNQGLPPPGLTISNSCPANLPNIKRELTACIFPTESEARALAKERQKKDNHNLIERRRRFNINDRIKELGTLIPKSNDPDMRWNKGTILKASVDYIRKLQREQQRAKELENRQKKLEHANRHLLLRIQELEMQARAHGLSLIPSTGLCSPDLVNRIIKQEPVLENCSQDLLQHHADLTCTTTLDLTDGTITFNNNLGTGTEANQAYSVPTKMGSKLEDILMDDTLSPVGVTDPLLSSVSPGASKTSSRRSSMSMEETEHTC
GPR151 conf act = human GPR151 activation, confirmation screen; shares compounds with GPR151 activ; 6,700 tested, under 10 active; GPR151 PathHunter beta-arrestin cells, luminescence, 90 min; % of EA-reagent control over plate median; activation, % at 11.2 µM; AID 1508609;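 active = mean percent activation across replicates above the confirmation screen cutoff of 4.91%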
GPR119 ag = activates human GPR119 in a GPR151 counter-screen. shares compounds with GPR151 activ. GPR119 PathHunter beta-arrestin cells, luminescence, 90 min; 0 = compound-well median, 100 = enzyme-acceptor control. activation, % at 11.2 µM. 6,700 tested, 0.3% active. AID 1508611;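 active = mean percent activation in the counterscreen above 29.09%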;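 note: counterscreen on off-target GPR119 to flag nonselective hits from the GPR151 activator screen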
Numbers without * were called inactive; . = no result given. Rows were chosen to be rich in hits. Some 3.5% of all compounds tested hit in one or more screens of this group.

SMILES | FBW7 act | TEAD-YAP inh | GPR151 activ | MITF primary | GPR151 conf act | GPR119 ag
O=C(NCCc1ccc(O)cc1)c1csc(-c2cccs2)n1 | 0 | -3 | 6.4* | 36 | 0 | 5
CC(C)CCNC(=O)c1cccnc1SCc1ccccc1Cl | 0 | -7 | 1 | 3 | . | .
CN(CC(=O)NC1CCCCCC1)S(=O)(=O)c1ccccc1 | 0 | -14 | 8.6* | 7 | 0 | 2
O=C(O)C(=O)/C=C(\O)c1ccc(Cl)cc1 | 0 | 11 | 13* | 3 | 0 | 6
Cc1ccccc1C(=O)Nc1cccc(NC(=O)/C=C/c2ccco2)c1 | 0 | -5 | 1 | 2 | . | .
O=C1CCCN1CCn1cnc2c(Nc3ccc(N4CCOCC4)cc3)nc(Nc3ccc(-n4ccnc4)cc3)nc21 | 0 | -3 | 5.9* | -2 | 0 | -8
O=C(NCc1ccncc1)c1ccc2cncc(-c3cc4ccccc4o3)c2n1 | 0 | 32 | 0 | -3 | . | .
O=C(NNC(=O)c1ccc(Cl)s1)Nc1ccc2c(c1)OCO2 | 0 | -43 | 5.2* | 9 | 0 | -5
CCOC(=O)CSc1nc2c(c(=O)n1Cc1ccccc1)C1(CCCC1)Cc1ccccc1-2 | 1 | -4 | 7.5* | 21 | 0 | 12
Cc1nc2ccccc2c(=O)n1-c1ccc(N2CCOCC2)c(C(F)(F)F)c1 | 0 | 9 | 5.9* | -5 | 1 | -4
COc1cc(Nc2nc(-c3ccc(N4CCOCC4)nc3)nc3c2ncn3Cc2ccc(C(F)(F)F)cc2)cc(OC)c1OC | 0 | -7 | 6.6* | 8 | -1 | -7
Cc1ccc(CNC(=O)Cc2ccc(Cl)cc2)cc1 | 0 | -12 | 8.4* | 1 | 0 | -2
COc1ccc(CCNC(=O)c2csc(Nc3ccc(C(F)(F)F)cc3)n2)cc1 | 0 | -11 | 6.2* | 10 | 0 | 2
COCCN(C(=O)NC(C)C)C1CCN(Cc2ccccc2S(C)(=O)=O)CC1 | 0 | -2 | 1 | 48 | . | .
CCC(=O)Nc1cccc2ncccc12 | 0 | 14 | 2 | -2 | . | .
C/C(CC(=O)Nc1ccc(OCc2ccccc2)cc1)=N\NC(=O)c1ccc(O)cc1O | 0 | 11 | -1 | 2 | . | .
COc1ccc(CCNc2ccnc(Nc3ccc(-n4ccnc4)cc3)n2)cc1 | 0 | 82* | 6.5* | 0 | 2 | 38*
COc1ccccc1-n1c(CNC(=O)c2cccs2)nnc1SCC(=O)Nc1cccc(C)c1 | 0 | 6 | -1 | 13 | . | .
CCCCNC(=O)/C(=C/c1ccco1)NC(=O)c1ccccc1I | 0 | 10 | 9.2* | 6 | 0 | -9
Nc1c(Cl)ncnc1N1CCOCC1 | 0 | 7 | 0 | 18 | . | .
CCOC(=O)C1=C(N)n2c(s/c(=C\c3ccc(O)cc3)c2=O)=C(C#N)C1c1ccc(O)cc1 (stereo not drawn) | 0 | 5 | 1 | 7 | . | .
COc1ccc(CN2CCNC(=O)C2CC(=O)N2CCN(C)CC2)cc1OC (stereo not drawn) | 0 | -8 | 0 | 3 | . | .
COc1cc(NS(=O)(=O)c2cc(C(=O)O)ccc2OC)cc(OC)c1 | 0 | 10 | 9.2* | 2 | 0 | 8
Cc1nc2sccn2c1CN1CCN(CCc2ccccc2)C(CCO)C1 (stereo not drawn) | 0 | -5 | -2 | 19 | . | .
COc1ccc2c(c1)c(CC(=O)Nc1ncccc1C)c(C)n2C(=O)c1ccc(Cl)cc1 | 0 | 6 | 0 | 16 | . | .
SMILES | FBW7 act | TEAD-YAP inh | GPR151 activ | MITF primary | GPR151 conf act | GPR119 ag
CCC(Sc1c[nH]c2ccccc12)C(=O)O (stereo not drawn) | 0 | -5 | 5.5* | -2 | 0 | 0
O=C1NCC(O)=C1C=Nc1ccc(O)cc1 | 0 | 5 | 0 | 15 | . | .
CC(C)c1ccc(NS(=O)(=O)c2ccc3[nH]cc(C(=O)N4CCCC4)c(=O)c3c2)cc1 | 0 | -5 | 9.7* | 49 | 1 | 4
O=C(NCc1ccccc1)C1(c2ccc([N+](=O)[O-])cc2)CCCC1 | 0 | -1 | 1 | 18 | . | .
COc1ccc(S(=O)(=O)NCC2CCCN(CCCC3CCCC3)C2)cc1 (stereo not drawn) | 0 | 4 | 5.8* | -13 | 0 | 3
Cc1ccc(NC(=O)COC(=O)c2cccc(NC(=O)OC(C)(C)C)c2)cc1C | 0 | -2 | 1 | 10 | . | .
Nc1ccc(C(=O)Nc2ccc(Oc3cccc(Oc4ccc(NC(=O)c5ccc(N)cc5)cc4)c3)cc2)cc1 | 0 | 0 | 6.1* | 7 | -1 | -14
CCn1nnnc1SCC(=O)N1CCN(C(=O)c2ccco2)CC1 | 0 | -9 | 5.0* | 2 | -1 | -9
O=C(NCc1ccccn1)NCc1noc2ccccc12 | 0 | 0 | 1 | 6 | . | .
O=[N+]([O-])c1cccc(-c2csc(Nc3ccc4c(c3)OCO4)n2)c1 | 0 | -21 | -1 | 26 | . | .
COc1ccc(C2C/C(=N\O)C(C)C(c3ccc(OC)cc3)N2)cc1 (stereo not drawn) | 1 | -2 | -1 | 14 | . | .
COc1ccc(OC)c(-n2nnnc2SCc2cccnc2)c1 | 0 | 12 | -1 | -6 | . | .
O=C(Nc1ccc(N2CCC(NCCn3cccn3)CC2)cc1)c1cnccn1 | 0 | -11 | 0 | 6 | . | .
Cc1ccc(S(=O)(=O)NCCCOC(C)C)cc1 | 0 | 11 | 5.0* | 3 | 0 | -1
COc1ccc(Cc2nnc(SCC(=O)Nc3ccc(C)c([N+](=O)[O-])c3)o2)cc1 | 0 | 8 | 7.4* | 10 | 0 | -9
Cc1cc(NC(=O)CSc2nc(-c3ccccc3)cc(=O)[nH]2)no1 | 0 | -4 | 3 | -13 | . | .
Cc1nc(Nc2cccc(N(C)C)c2)nc(Nc2cccc(N(C)C)c2)c1[N+](=O)[O-] | -1 | -2 | 1 | 26 | . | .
CCOc1ccc(S(=O)(=O)Nc2cccc(-c3ccc4nncn4n3)c2)cc1 | 0 | 39* | 9.8* | 14 | 1 | 11
CCC1CN(CC(=O)N2CCCN(c3ncccn3)CC2)Cc2cc(OC)ccc2O1 (stereo not drawn) | 0 | -10 | 3 | -4 | . | .
c1ccc2[nH]c(CNc3nc(Nc4ccc(-n5ccnc5)cc4)nc4c3ncn4C3CCCCC3)nc2c1 | 0 | -24 | -2 | -9 | . | .
O=C(Nc1ccc(-c2cn[nH]c2)cc1)C1CCc2ccccc2C1 (stereo not drawn) | 0 | -4 | 5.4* | -5 | 0 | 8
O=C(CN1C(=O)c2ccccc2S1(=O)=O)Nc1ccc(CSc2ccccc2)cc1 | 0 | 18 | 0 | 6 | . | .
COc1ccccc1C(=O)NC(=S)Nc1ccc(Br)c(C)n1 | 0 | -3 | 5.2* | 10 | 0 | 4
C[C@@H](OCc1ccccc1)[C@@H]1NC(=O)[C@H]2CN(C(=O)c3cc(F)ccc3F)CCN2C1=O | 0 | -5 | 8.9* | -7 | 1 | 16

Screens: PubChem, The Scripps Research Institute Molecular Screening Center
